What all share (conditions): mRNA level, 48 h; actives raise or lower the signal
Read-out in test [1]: Cyclin D1 (CCND1), CCND1 (gene 595)
As to the kind of experiment: LTEA_HepaRG_CCND1: Life Technologies and Expression Analysis (LTEA) Assay for Cyclin D1 (CCND1) using HepaRG (AID 2283451).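 For AC50: TaqMan qRT-PCR transcript level normalised to ACTB GAPDH and POLR2A housekeeping genes.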 An outline of the steps: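 HepaRG plated 48 h, medium switched to serum-free induction medium, chemicals added in duplicate (top 100 uM, half-log steps, 0.5% DMSO) for 48 h, cells lysed, RNA measured by TaqMan qRT-PCR.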

Read-out in test [2]: catalase (CAT), CAT (gene 847)
As to the kind of experiment: LTEA_HepaRG_CAT: Life Technologies and Expression Analysis (LTEA) Assay for catalase (CAT) using HepaRG (AID 2283452). An outline of the steps: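 Differentiated HepaRG cells in serum-free induction medium were dosed 48 h in duplicate, eight half-log concentrations from 100 uM in 0.5% DMSO. Transcript measured by TaqMan qRT-PCR, normalised to ACTB/GAPDH/POLR2A, fitted bidirectionally against DMSO.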

Read-out in test [3]: flavin-containing dimethylaniline monooxygenases 3 (FMO3), FMO3 (gene 2328)
As to the kind of experiment: LTEA_HepaRG_FMO3: Life Technologies and Expression Analysis (LTEA) Assay for flavin-containing dimethylaniline monooxygenases 3 (FMO3) using HepaRG (AID 2283453). An outline of the steps: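 Differentiated HepaRG cells in serum-free induction medium, exposed 48 h in duplicate to 8 half-log concentrations up to 100 uM in 0.5% DMSO. FMO3 mRNA by qRT-PCR, normalized to ACTB, GAPDH, POLR2A; bidirectional fit vs DMSO.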

Read-out in test [4]: Cytochrome P450 (CYP1A1), CYP1A1 (gene 1543)
As to the kind of experiment: LTEA_HepaRG_CYP1A1: Life Technologies and Expression Analysis (LTEA) Assay for Cytochrome P450 (CYP1A1) using HepaRG (AID 2283454). An outline of the steps:
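HepaRG, 48 h post-plating switched to serum-free induction medium; 8-pt conc-response (top 100 uM, half-log, 0.5% DMSO), duplicates, 48 h. Lysis in RLT, TaqMan qRT-PCR for CYP1A1; gain or loss vs DMSO.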

Read-out in test [5]: CFLAR gene, CFLAR (gene 8837)
Put plainly: LTEA_HepaRG_CFLAR: Life Technologies and Expression Analysis (LTEA) Assay for CFLAR gene using HepaRG (AID 2283455). An outline of the steps: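 HepaRG cells were plated for 48 h, switched to serum-free induction medium, then exposed in duplicate for 48 h to 8 concentrations (top 100 uM, half-log steps, 0.5% DMSO). CFLAR mRNA was measured by qRT-PCR, normalized to ACTB, GAPDH and POLR2A.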

Read-out in test [6]: Forkhead box O1 (FOXO1), FOXO1 (gene 2308)
As to the kind of experiment: LTEA_HepaRG_FOXO1: Life Technologies and Expression Analysis (LTEA) Assay for Forkhead box O1 (FOXO1) using HepaRG (AID 2283456). An outline of the steps:
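Differentiated human HepaRG cells in serum-free induction medium were exposed in duplicate for 48 h to eight half-log concentrations (top 100 uM, 0.5% DMSO). FOXO1 mRNA was measured by TaqMan qRT-PCR, normalised to ACTB, GAPDH and POLR2A, and fitted bidirectionally against DMSO.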

Read-out in test [7]: growth arrest and DNA damage 45 (GADD45A), GADD45A (gene 1647)
Put plainly: LTEA_HepaRG_GADD45A: Life Technologies and Expression Analysis (LTEA) Assay for growth arrest and DNA damage 45 (GADD45A) using HepaRG (AID 2283458). An outline of the steps: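 Differentiated HepaRG cells exposed 48 h in serum-free induction medium to 8 concentrations, top 100 uM in half-log steps, 0.5% DMSO. GADD45A mRNA quantified by qRT-PCR, normalized to ACTB, GAPDH and POLR2A; bidirectional fit versus DMSO.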

Read-out in test [8]: ABC Transporter (ABCB1), ABCB1 (gene 5243)
Put plainly: LTEA_HepaRG_ABCB1: Life Technologies and Expression Analysis (LTEA) Assay for ABC Transporter (ABCB1) using HepaRG (AID 2283460). An outline of the steps:
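Differentiated human HepaRG cells, plated 48 h then switched to serum-free induction medium, were exposed in duplicate to eight half-log concentrations up to 100 uM in 0.5% DMSO for 48 h. ABCB1 mRNA was measured by TaqMan qRT-PCR, normalized to ACTB/GAPDH/POLR2A.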

Read-out in test [9]: growth arrest and DNA damage 45 (GADD45B), GADD45B (gene 4616)
Put plainly: LTEA_HepaRG_GADD45B: Life Technologies and Expression Analysis (LTEA) Assay for growth arrest and DNA damage 45 (GADD45B) using HepaRG (AID 2283461). An outline of the steps: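 HepaRG, ~100,000 cells/well, 48 h plating; serum-free induction medium; cpd 100 uM top, half-log x8, 0.5% DMSO, duplicate, 48 h; lysis in RLT, RNA isolation, qRT-PCR; norm ACTB/GAPDH/POLR2A; bidirectional fit vs DMSO.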

Read-out in test [10]: ABC Transporter (ABCC3), ABCC3 (gene 8714)
As to the kind of experiment: LTEA_HepaRG_ABCC3: Life Technologies and Expression Analysis (LTEA) Assay for ABC Transporter (ABCC3) using HepaRG (AID 2283462). An outline of the steps:
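Human HepaRG, 48 h dosing, 8-pt half-log series from 100 uM, 0.5% DMSO vehicle, duplicates. ABCC3 mRNA by TaqMan qRT-PCR, housekeeping-normalized; bidirectional curve fit vs DMSO.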

Read-out in test [11]: ABC Transporter (ABCB11), ABCB11 (gene 8647)
As to the kind of experiment: LTEA_HepaRG_ABCB11: Life Technologies and Expression Analysis (LTEA) Assay for ABC Transporter (ABCB11) using HepaRG (AID 2283463). An outline of the steps: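 Differentiated human HepaRG cells were exposed for 48 h in serum-free induction medium to eight half-log concentrations up to 100 uM in 0.5% DMSO. ABCB11 mRNA was quantified by qRT-PCR, normalized to ACTB, GAPDH and POLR2A, and fitted bidirectionally versus DMSO.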

Read-out in test [12]: ABC Transporter (ABCC2), ABCC2 (gene 1244)
Put plainly: LTEA_HepaRG_ABCC2: Life Technologies and Expression Analysis (LTEA) Assay for ABC Transporter (ABCC2) using HepaRG (AID 2283464). An outline of the steps: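 HepaRG, 48 h post-plating; serum-free induction medium; cpd 8-pt, 100 uM top, half-log, 0.5% DMSO, duplicate, 48 h. Readout: ABCC2 mRNA by qRT-PCR, norm. ACTB/GAPDH/POLR2A. Bidirectional fit vs DMSO baseline.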

Read-out in test [13]: Broad substrate specificity ATP-binding cassette transporter ABCG2 (Homo sapiens) (UniProt Q9UNQ0)
As to the kind of experiment: LTEA_HepaRG_ABCG2: Life Technologies and Expression Analysis (LTEA) Assay for ABC Transporter (ABCG2) using HepaRG (AID 2283465). An outline of the steps:
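Differentiated HepaRG cells in serum-free induction medium were exposed for 48 h, in duplicate, to eight half-log concentrations up to 100 uM in 0.5% DMSO. ABCG2 mRNA was measured by TaqMan qRT-PCR, normalized to ACTB, GAPDH and POLR2A, and fitted bidirectionally versus DMSO.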

Read-out in test [14]: ATP-citrate lyase (ACLY), ACLY (gene 47)
As to the kind of experiment: LTEA_HepaRG_ACLY: Life Technologies and Expression Analysis (LTEA) Assay for ATP-citrate lyase (ACLY) using HepaRG (AID 2283466). An outline of the steps:
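Differentiated human HepaRG cells in serum-free induction medium exposed 48 h, in duplicate, to eight half-log concentrations from 100 uM top in 0.5% DMSO; ACLY mRNA measured by qRT-PCR, normalized to ACTB, GAPDH, POLR2A, fitted bidirectionally versus DMSO.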

Read-out in test [15]: Alkaline Phosphatase, Placental (ALPP) gene, ALPP (gene 250)
As to the kind of experiment: LTEA_HepaRG_ALPP: Life Technologies and Expression Analysis (LTEA) Assay for Alkaline Phosphatase, Placental (ALPP) gene using HepaRG (AID 2283468). An outline of the steps:
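HepaRG, 48 h plating then 48 h dosing, serum-free induction medium, 0.5% DMSO. 8 conc, half-log, max 100 uM, duplicates. Endpoint: ALPP transcript by qRT-PCR, housekeeping-normalized; gain or loss fitted vs DMSO.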

Read-out in test [16]: Bcl-2 (BAD) gene, BAD (gene 572)
Put plainly: LTEA_HepaRG_BAD: Life Technologies and Expression Analysis (LTEA) Assay for Bcl-2 (BAD) gene using HepaRG (AID 2283469). An outline of the steps:
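Differentiated human HepaRG cells in serum-free induction medium were exposed in duplicate for 48 h to eight concentrations (top 100 uM, half-log steps, 0.5% DMSO). BAD mRNA was quantified by qRT-PCR normalised to ACTB, GAPDH and POLR2A, with bidirectional fitting versus DMSO.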

Read-out in test [17]: Forkhead box O3 (FOXO3), FOXO3 (gene 2309)
As to the kind of experiment: LTEA_HepaRG_FOXO3: Life Technologies and Expression Analysis (LTEA) Assay for Forkhead box O3 (FOXO3) using HepaRG (AID 2283459). An outline of the steps:
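Differentiated human HepaRG cells in serum-free induction medium were exposed in duplicate for 48 h to eight half-log concentrations up to 100 uM in 0.5% DMSO. FOXO3 mRNA was quantified by qRT-PCR, normalized to ACTB, GAPDH and POLR2A, with bidirectional fitting versus DMSO.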

Read-out in test [18]: Peroxisomal acyl-coenzyme A oxidase 1 (ACOX1) gene, ACOX1 (gene 51)
Put plainly: LTEA_HepaRG_ACOX1: Life Technologies and Expression Analysis (LTEA) Assay for Peroxisomal acyl-coenzyme A oxidase 1 (ACOX1) gene using HepaRG (AID 2283467). An outline of the steps: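 Differentiated human HepaRG cells were exposed in duplicate for 48 h in serum-free induction medium to eight half-log concentrations up to 100 uM in 0.5% DMSO. ACOX1 mRNA was then quantified by TaqMan qRT-PCR, normalized to ACTB, GAPDH and POLR2A.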

Active and inactive are the calls of the source. Rule for the calls: active = hit-call score of the fitted dose curve at least 0.9, where 1 is the maximum; inactive = score below 0.9.

Sequence of Broad substrate specificity ATP-binding cassette transporter ABCG2 (Homo sapiens) (Q9UNQ0 whole entry, looked up): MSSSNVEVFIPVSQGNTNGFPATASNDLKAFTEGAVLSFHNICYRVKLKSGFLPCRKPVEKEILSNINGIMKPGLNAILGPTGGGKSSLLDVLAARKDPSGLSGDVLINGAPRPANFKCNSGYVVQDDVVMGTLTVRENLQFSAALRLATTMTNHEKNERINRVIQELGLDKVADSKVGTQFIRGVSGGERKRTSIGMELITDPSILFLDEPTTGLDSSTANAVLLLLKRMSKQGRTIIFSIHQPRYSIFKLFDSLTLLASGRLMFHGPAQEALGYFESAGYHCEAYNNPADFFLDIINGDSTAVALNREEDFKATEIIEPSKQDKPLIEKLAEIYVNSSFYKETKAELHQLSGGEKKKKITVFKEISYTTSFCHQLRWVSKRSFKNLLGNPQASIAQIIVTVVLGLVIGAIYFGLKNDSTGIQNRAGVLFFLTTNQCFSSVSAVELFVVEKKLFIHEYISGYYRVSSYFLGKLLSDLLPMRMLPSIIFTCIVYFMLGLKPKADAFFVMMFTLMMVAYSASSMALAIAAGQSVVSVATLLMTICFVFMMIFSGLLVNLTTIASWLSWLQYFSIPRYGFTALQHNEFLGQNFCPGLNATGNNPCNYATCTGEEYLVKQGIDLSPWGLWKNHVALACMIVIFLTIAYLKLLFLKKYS

As usually defined, the AC50 is the midpoint of the concentration-response curve, whichever way the signal moves. Take `CCCC(=O)O`: the call in test [1], in test [2], in test [3], in test [4], in test [5] and in test [6] was inactive. The call in test [8], in test [9], in test [10], in test [11], in [12] and in [13] was inactive. Also, the compound was called inactive in [14], in [15] and in [16]. Further, the AC50 in [7] was 0.0993 µM (active).

Consider `O=C(O)c1[nH]n(-c2ccc(S(=O)(=O)O)cc2)c(=O)c1N=Nc1ccc(S(=O)(=O)O)cc1`, for which the compound was called inactive in [1], in test [3], in test [5], in test [6], in test [7] and in test [17]. The result in test [8], in [9], in test [10], in test [11], in test [12] and in [13] was inactive. Further, the call in test [14] and in [16] was inactive. Moreover, in [4], the AC50 was 33 µM (active).

Regarding `Nc1nc(=S)c2[nH]cnc2[nH]1`, the outcome in [1], in test [5], in test [6], in test [7], in test [17] and in test [9] was inactive. The AC50 is 6.74 µM (active) in [3]; 76.1 µM (active) in test [4]; 10.3 µM (active) in test [8]; 13.9 µM (active) in test [10]; 7.88 µM (active) in test [11]; 21.1 µM (active) in [12]. In addition, the half-maximal activity concentration (AC50) in test [13] is 8.31 µM (active); in [14] it was 10.2 µM (active); in [18] it was 12.2 µM (active).

Regarding `CS(=O)(=O)c1ccc([C@@H](C[C@H]2CCC(=O)C2)C(=O)Nc2cnccn2)cc1Cl`, the AC50 in [1] was 1.64 µM (active); in test [5] it was 0.753 µM (active); in [6], 1.27 µM (active); in test [7], 1.28 µM (active); in test [17], 9.92 µM (active); in test [8] it was 1.54 µM (active). Further, the half-maximal activity concentration (AC50) in test [11] is 11 µM (active); in test [12] it was 12.5 µM (active); in test [13], 1.29 µM (active); in test [15], 2.94 µM (active); in [16], 1.23 µM (active). Also, the result in test [3], in test [10], in test [14] and in test [18] was inactive.

Values taken from PubChem BioAssay (EPA / NIEHS).
